Assay results: PubChem BioAssay
Inconclusive results are not listed. The source made the active and inactive calls. Unless noted, how the calls were made is not given here.

Experiments:
[1] = compounds altering circadian rhythm period length – cell-based, LOPAC library, luminescence reporter (AID 2774); settings: circadian reporter cells, at 7 µM, actives lie on both sides;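 further: values are relative to mean of DMSO wells on each plate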
[2] = viability loss with induced miR-34 in A549 – imaging, A549 dox-inducible miR-34, nuclei and caspase counts, primary screen (AID 1347080;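 active means compounds whose cell count with miR-34 switched on is under 0.7 times the count with it off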); settings: A549 miR-34 inducible, Hoechst nuclei count, 48 h
[3] = blockers of cellular phospholipid synthesis – cell-based, LOPAC library, screen 4, primary screen (AID 1347384); settings: animal cells, phospholipid biosynthesis inhibition screen; at 10 µM
[4] = galactose survival enhancers in mitochondrial complex I cybrids – cell-based, galactose medium, ATP luminescence, primary screen (AID 1645843;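 active means z-score of at least 1.8 in each of two replicates, scored against plate mean and spread of sample wells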;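 further: positive z means more ATP and so rescue of galactose-driven cybrid death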); settings: complex I mutant cybrid cells, 72 h, stronger effect = higher value
[5] = P. berghei load reduction in hepatocytes – cell-based, HepG2, luciferase luminescence, HepG2 viability, primary screen (AID 624349; in the data active means parasite load remaining mostly below about 12%, no sharp cut-off; inactive means mostly above about 10%;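 further: 100% = mean of DMSO negative control wells on the same plate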); settings: P. berghei liver stage in HepG2, luciferase luminescence, concentration not given here; parasite load remaining: stronger effect = lower value; viability: measured here: HepG2 viability without parasites
[6] = system: Hepatitis C virus NS3 helicase; assay: blockers of NS3h binding to ssDNA – biochemical, fluorescence polarization, LOPAC1280 library, primary screen (AID 687035; in the data active means inhibition above about 37%); settings: Purified HCV NS3 helicase, Cy5-dT15 ssDNA binding fluorescence polarization; stronger effect = higher value; concentration not given here
[7] = compounds altering Cy5-DNA-NS3h complex signal – biochemical, LOPAC1280, artefact control for HCV NS3 helicase inhibitor project (AID 687037); settings: Cy5-DNA-NS3h complex fluorescence interference counterscreen
[8] = compounds altering viability of human ES cells (AID 493140); settings: human embryonic stem cell survival screen; stronger effect = higher value;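 further: cells exposed to compounds for four days before counting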
[9] = molecular target: ATP-dependent translocase ABCB1 (Homo sapiens) (UniProt P08183); assay: P-glycoprotein substrate transport blockade – cell-based (AID 377; in the data active means fluorescence slope change above about 50%); settings: MDR1-expressing cells, fluorescent substrate accumulation slope; stronger effect = higher value; concentration not given here
ATP-dependent translocase ABCB1 (Homo sapiens), sequence (P08183 whole entry, looked up): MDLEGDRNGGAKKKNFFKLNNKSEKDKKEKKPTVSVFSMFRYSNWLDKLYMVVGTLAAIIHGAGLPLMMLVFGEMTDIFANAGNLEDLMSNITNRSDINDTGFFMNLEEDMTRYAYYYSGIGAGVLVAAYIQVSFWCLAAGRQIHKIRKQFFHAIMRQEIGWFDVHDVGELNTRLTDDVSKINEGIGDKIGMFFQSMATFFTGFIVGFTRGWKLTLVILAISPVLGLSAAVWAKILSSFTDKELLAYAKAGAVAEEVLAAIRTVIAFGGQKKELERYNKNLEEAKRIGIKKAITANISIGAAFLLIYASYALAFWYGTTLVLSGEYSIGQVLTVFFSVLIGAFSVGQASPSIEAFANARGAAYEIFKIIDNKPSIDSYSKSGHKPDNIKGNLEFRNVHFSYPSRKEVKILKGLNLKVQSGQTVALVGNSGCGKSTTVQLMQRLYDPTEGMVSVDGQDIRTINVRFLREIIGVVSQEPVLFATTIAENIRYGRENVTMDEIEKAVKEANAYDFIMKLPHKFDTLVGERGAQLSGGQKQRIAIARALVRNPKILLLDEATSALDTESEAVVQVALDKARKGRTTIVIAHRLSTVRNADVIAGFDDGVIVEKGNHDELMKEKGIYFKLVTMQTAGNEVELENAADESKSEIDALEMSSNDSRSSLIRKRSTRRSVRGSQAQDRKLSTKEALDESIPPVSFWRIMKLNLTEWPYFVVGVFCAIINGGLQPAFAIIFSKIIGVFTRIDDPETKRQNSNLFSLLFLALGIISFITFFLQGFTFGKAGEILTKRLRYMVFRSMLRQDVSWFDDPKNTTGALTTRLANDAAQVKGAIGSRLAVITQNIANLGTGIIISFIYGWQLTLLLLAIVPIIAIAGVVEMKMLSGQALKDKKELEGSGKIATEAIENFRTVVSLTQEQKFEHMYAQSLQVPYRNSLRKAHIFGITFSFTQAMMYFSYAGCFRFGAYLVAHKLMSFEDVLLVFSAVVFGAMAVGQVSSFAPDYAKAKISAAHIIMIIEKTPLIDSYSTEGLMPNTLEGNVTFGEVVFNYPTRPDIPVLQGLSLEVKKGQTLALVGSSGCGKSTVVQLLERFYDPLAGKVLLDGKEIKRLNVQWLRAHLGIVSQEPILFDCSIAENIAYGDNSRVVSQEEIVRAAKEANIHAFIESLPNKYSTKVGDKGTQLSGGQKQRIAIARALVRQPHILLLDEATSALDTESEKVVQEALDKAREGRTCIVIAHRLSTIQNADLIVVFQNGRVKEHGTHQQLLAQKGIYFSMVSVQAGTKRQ

[10] = stronger effect = lower value, cell number ratio, induced over uninduced
[11] = measured here: relative caspase fold change +Dox/-Dox
[12] = measured here: total cells with miR-34 induction, stronger effect = lower value
[13] = measured here: total cells without miR-34 induction

Structure (SMILES)	period change [1]	fold change [2, 10]	fold change [2, 11]	cell count [2, 12]	cell count [2, 13]	outcome [3]	z-score [4]	parasite load remaining [5]	viability [5] [%]	inhibition [6]	fluorescence ratio (interference) [7]	survival [8]	fluorescence slope change [9]
CC(=O)/C(C)=N/O	0.15 h (inactive)	0.97 (inactive)	2.72	9060	9340	inactive	0.485 (inactive)						
N#CC(C#N)=C(N)/C(C#N)=C/c1ccc(O)cc1	-0.025 h (inactive)	0.894 (inactive)	1.36	8590	9610	inactive	0.29 (inactive)	31.2% (inactive)	70.9	-2% (inactive)	1 (inactive)		
CN(C)C(N)=NCCC[C@H](N)C(=O)O	-0.14 h (inactive)	0.963 (inactive)	1.27	9830	10200	inactive	0.265 (inactive)			-2% (inactive)	1 (inactive)		
Brc1ccc([C@H]2CN3CCSC3=N2)cc1	-0.16 h (inactive)	1.04 (inactive)	1.3	9880	9490	inactive	0.145 (inactive)			0% (inactive)	0.9 (inactive)	79.5 (inactive)	
Nc1ccc(N2C(=O)c3ccccc3C2=O)c(Cl)c1	0.15 h (inactive)	0.973 (inactive)	1.66	10200	10500	inactive	0.45 (inactive)			0% (inactive)	1 (inactive)		
NC(=O)C(=O)O	0.025 h (inactive)	1.05 (inactive)	1.23	10900	10300	inactive	0.585 (inactive)			-7% (inactive)	0.9 (inactive)		
[N-]=[N+]=Nc1ccc(C(=O)CSC[C@H](NC(=O)CC[C@H](N)C(=O)O)C(=O)NCC(=O)O)cc1	0 h (inactive)	0.923 (inactive)	1.4	5390	5840	inactive	-1.12 (inactive)			-5% (inactive)	0.9 (inactive)		
CC1C(=O)N(C)C(=O)c2nc[nH]c21 (stereo not given)	0.13 h (inactive)	0.928 (inactive)	1.21	9940	10700	inactive	0.22 (inactive)			-3% (inactive)	0.9 (inactive)		
CC[C@H]1OC(=O)[C@H](C)C(O[C@H]2C[C@@](C)(OC)[C@@H](O)[C@H](C)O2)[C@H](C)[C@@H](OC2O[C@H](C)C[C@H](N(C)C)[C@H]2O)[C@](C)(O)C[C@@H](C)CN(C)[C@H](C)[C@@H](O)[C@]1(C)O (stereo not given in full)		1.06 (inactive)	1.99	10100	9500	inactive	-0.895 (inactive)						
O=C(CCc1ccncc1)NNC(=O)N1Cc2ccccc2Oc2ccc(Cl)cc21		1.04 (inactive)	1.18	8820	8460	inactive	-0.355 (inactive)						
COc1ccc(/C=C/c2nc(NCCCN(C)C)c3ccccc3n2)cc1		1.02 (inactive)	1.21	1330	1300	inactive	-1.21 (inactive)						
CN1C2CC(OC(=O)[C@H](CO)c3ccccc3)CC1C1OC12 (stereo not given in full)	0.01 h (inactive)	0.96 (inactive)	0.75	10100	10500	inactive	0.535 (inactive)			-4% (inactive)	1 (inactive)	4.58 (inactive)	
CCC(=O)N1CCN(C(=O)c2ccccc2)CC1	-0.115 h (inactive)	0.906 (inactive)	1.03	9050	9990	inactive	0.245 (inactive)			-1% (inactive)	1.1 (inactive)		
NC(Cc1cccc(-c2ccccc2CP(=O)(O)O)c1)C(=O)O (stereo not given)	-0.07 h (inactive)	0.998 (inactive)	1.77	10900	11000	inactive	0.42 (inactive)			-5% (inactive)	1 (inactive)		
S=C(Nc1ccccc1)Nc1nccs1	0.02 h (inactive)	1.08 (inactive)	0.629	6230	5760	inactive	-1.19 (inactive)			-3% (inactive)	1 (inactive)		65.3% (active)
Nc1ncnc2c1nc(Br)n2C1OC2COP(=O)(O)O[C@@H]2C1O (stereo not given in full)	-0.095 h (inactive)	0.962 (inactive)	1.6	8440	8780	inactive	0.735 (inactive)			-5% (inactive)	0.9 (inactive)		
CNCCNS(=O)(=O)c1cccc2cnccc12	0.23 h (inactive)	1.05 (inactive)	1.37	10700	10200	inactive	-0.89 (inactive)	51% (inactive)	111	-6% (inactive)	0.9 (inactive)	194 (active)	
